PME-1 inh: blocks human protein phosphatase methylesterase 1; inhibition, % at 5.9 µM; Q9Y570; AID 2130; 0.53% of 320,000 active; recombinant PME-1, FP-Rh probe fluorescence polarization;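 active = inhibition above the campaign mean of all compounds plus 3 SD, cut at about 26% in these data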;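 also: competitive labeling of PME-1 active site by serine hydrolase directed probe; 0% = PME-1 with DMSO and 100% = wells lacking PME-1 enzyme; inhibitors block probe labeling so polarization falls and inhibition rises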
GSTO1 counter: blocks human GSTO1 in RBBP9 counter-screen. P78417. recombinant GSTO1, activity-based probe fluorescence polarization. inhibition, % at 5.96 µM. 1.1% of 300,000 active;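 active = inhibition above the campaign mean inhibition plus 3 SD, cut at about 35% in these data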;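 also: 0% = GSTO1-1 with DMSO and 100% = wells lacking GSTO1-1 enzyme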
LYPLA1 counter: blocks human lysophospholipase 1, a PME1 counter-screen; O75608; recombinant LYPLA1, FP-Rh probe fluorescence polarization; inhibition, % at 5.9 µM; 0.16% of 320,000 active;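 active = inhibition above the mean of all tested compounds plus 3 SD, set per campaign, cut at about 14% in these data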;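 also: inhibitors block serine hydrolase probe labeling of LYPLA1 so polarization falls; 0% = enzyme with DMSO and 100% = wells lacking LYPLA1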
Target sequence (O75608 whole entry, looked up): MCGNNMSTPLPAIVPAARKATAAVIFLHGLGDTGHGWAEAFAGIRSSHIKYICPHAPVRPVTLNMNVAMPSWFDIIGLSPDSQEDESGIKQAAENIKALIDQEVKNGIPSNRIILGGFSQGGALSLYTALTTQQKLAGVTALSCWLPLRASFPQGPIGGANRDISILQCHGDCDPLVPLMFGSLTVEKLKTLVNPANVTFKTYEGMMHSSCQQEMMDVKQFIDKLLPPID
LYPLA2 counter: counter-screen for PME1 inhibitors: inhibitors of human LYPLA2; AID 2177; recombinant LYPLA2, FP-Rh probe fluorescence polarization; 0.38% of 320,000 active; inhibition, % at 5.9 µM; O95372;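 active = inhibition above the screen-wide mean plus 3 SD, limit set per campaign, cut at about 26% in these data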;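 also: 0% = LYPLA2 with DMSO and 100% = wells lacking LYPLA2 enzyme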
Target sequence (O95372 whole entry, looked up): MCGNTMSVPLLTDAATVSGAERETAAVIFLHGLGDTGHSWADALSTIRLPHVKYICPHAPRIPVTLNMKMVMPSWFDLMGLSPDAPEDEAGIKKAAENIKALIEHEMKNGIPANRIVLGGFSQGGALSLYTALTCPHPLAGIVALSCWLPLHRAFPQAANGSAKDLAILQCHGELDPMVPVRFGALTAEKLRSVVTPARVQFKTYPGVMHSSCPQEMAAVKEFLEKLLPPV
Fam108B counter: counter-screen for RBBP9 inhibitors: inhibitors of mouse Fam108B. 0.33% of 300,000 active. inhibition, % at 9.51 µM. recombinant Fam108B, FP-Rh probe fluorescence polarization. AID 1947;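 active = inhibition above the screen mean inhibition plus 3 SD, computed separately per campaign, cut at about 18% in these data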;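 also: inhibitors lower polarization as less probe binds the enzyme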
PAD4 FP inh: blocks human protein arginine deiminase 4; Q9UM07; recombinant PAD4, RCA probe fluorescence polarization; inhibition, % at 6.36 µM; 0.41% of 330,000 active; AID 485272;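 active = percent inhibition above a cutoff equal to the mean of all tested compounds plus 3 SD, cut at about 15% in these data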;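 also: 0% = PAD4 with RCA probe and DMSO and 100% = probe without PAD4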
LYPLA2 confirm: counter-screen for PME1 inhibitors: confirmation of human LYPLA2 inhibitors; 72% of 1,100 active; inhibition, % at 5.9 µM; shares compounds with LYPLA2 counter; AID 2232; recombinant LYPLA2, FP-Rh probe fluorescence polarization;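 active = mean inhibition across replicates above the hit cutoff set in the primary screen, cut at about 26% in these data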;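 also: blocked labeling of the enzyme by serine hydrolase FP-Rh probe lowers polarization; 0% = enzyme with DMSO and 100% = wells lacking LYPLA2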
LYPLA2 gel ABPP: LYPLA2 (human) inhibition, late stage results; shares compounds with LYPLA2 counter; rhLYPLA2 in mouse brain proteome, gel ABPP FP-Rh; inhibition, % at 20 µM; 30% of 150 active; AID 652029;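 active = inhibition of LYPLA2 enzyme probe labeling above about 50%, limit read from the data; inactive = inhibition below that limit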;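 also: loss of FP-Rh probe labeling of the LYPLA2 gel band measured as band density; 0% = DMSO only control band and 100% = blank gel background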
An asterisk follows results filed as active; · = no result shown. In the library only some 1.7% were active in any assay of this set; here they are far more common.

SMILES | PME-1 inh | GSTO1 counter | LYPLA1 counter | LYPLA2 counter | Fam108B counter | PAD4 FP inh | LYPLA2 confirm | others
COCCn1c(=NC(=O)CN2C(=O)CCC2=O)sc2cc(S(N)(=O)=O)ccc21 | -7 | 2 | -1 | 2 | 3 | 0 | ·
O=C(NCc1ccc(Cl)c(Cl)c1)C1CCCC1 | 6 | 2 | -2 | -4 | 0 | 1 | ·
C/C(=N\NC(=O)CNC(=O)c1ccccc1Br)c1ccco1 | -9 | 7 | -1 | 9 | 4 | 0 | ·
CCOC(=O)CN1C(=O)C(Sc2n[nH]c(-c3ccccc3)n2)CCc2ccccc21 (centres undefined) | 4 | -7 | 2 | 5 | 3 | 3 | ·
Cc1ccc(NC(=O)Cn2c([N+](=O)[O-])cnc2C)cc1Cl | 5 | -4 | -2 | 57* | 1 | -5 | 51* | LYPLA2 gel ABPP=67*
CCOC(=O)C1=C(C)NC2=C(C1c1ccc([N+](=O)[O-])cc1)S(=O)(=O)c1ccccc12 (centres undefined) | 4 | 2 | 1 | 41* | -5 | -3 | 38*
O=C1COc2ccc(S(=O)(=O)Nc3cccc(Cl)c3)cc2N1 | -3 | 23 | -4 | 2 | 1 | -4 | ·
CC[C@]1(C(=O)OC)[C@H]2C(=O)N(C)C(=O)[C@H]2[C@H]2CN=C(SCc3ccc(OC)cc3)N21 | · | · | · | · | · | 0 | ·
COc1ccccc1C(=O)NC(=O)CSc1ccc(C)c(C)c1 | · | · | · | · | · | -7 | ·
N#CC1(NC(=O)CSc2n[nH]c(-c3ccccc3)n2)CCCCC1 | 0 | -4 | 2 | 5 | 2 | -3 | ·
CCCCCCN1CC(=O)N2Cc3[nH]c4ccccc4c3C[C@H]2C1=O | 4 | -1 | -1 | 58* | 0 | 0 | 58* | LYPLA2 gel ABPP=35
Cc1nc(-c2ccc(S(=O)(=O)N3CCCN(CCc4ccccc4)CC3)s2)cs1 | 2 | 2 | 8 | 61* | 0 | 5 | 68* | LYPLA2 gel ABPP=50*
CCCC[n+]1c(C)sc2cc(OC)ccc21 | -7 | 1 | 3 | -1 | 7 | 14 | ·
CCC(C)C(NS(=O)(=O)c1ccc(C)cc1)C(=O)N1CCOCCOCCOCC1 (centres undefined) | -3 | -5 | -3 | -2 | -1 | 0 | ·
CC(=O)c1c(C)[nH]c(C(=O)COC(=O)CN(C)S(=O)(=O)c2ccc(Cl)cc2)c1C | 18 | 7 | 3 | 35* | -6 | 2 | 21
CC(=O)Nc1cccc(C(=O)OC(C)C(=O)N2CCc3ccccc32)c1 (centres undefined) | 6 | -5 | 0 | 28* | 0 | -1 | 28*
CCCCCC1CC(CC(=O)Nc2ccc([N+](=O)[O-])cc2)C(=O)O1 (centres undefined) | -4 | 13 | 1 | 36* | -6 | -4 | 31*
COc1ccc(CCNC(=S)N2CCC(C(=O)c3ccc(F)cc3)CC2)cc1OC | -6 | 1 | 6 | 27* | 2 | 4 | 31*
O=C(CN1C(=O)c2ccccc2C1=O)Nc1cccc2cccnc12 | -1 | 6 | 4 | 21 | 0 | 2 | ·
CCCOc1ccc(-c2csc3ncn(Cc4ccc(C(=O)O)cc4)c(=O)c23)cc1 | -8 | -7 | -5 | 30* | -2 | 0 | 33*
COc1ccc(-c2cc(C(=O)Nc3c(C)nn(Cc4ccccc4Cl)c3C)no2)cc1OC | -9 | -3 | -1 | 4 | -5 | 0 | ·
CN(C(=O)c1ccc(NC(=O)Cc2cccc(NC(=O)C3CCN(C(=O)C4CCCC4)CC3)c2)cc1)C1CCCC1 | -2 | · | 3 | 32* | · | -5 | -5
O=C(N/N=C/c1ccncc1)c1cccc(N/N=C/c2ccncc2)c1 | -80 | 2 | -1 | 1 | 3 | -3 | ·
Cc1ncc([N+](=O)[O-])n1CC(=O)Nc1ccc(Cl)cc1 | 1 | 0 | -1 | 47* | -3 | 2 | 51* | LYPLA2 gel ABPP=34
Cc1onc(-c2ccccc2Cl)c1C(=O)Nc1nnc(-c2ccc(Br)cc2)s1 | -9 | 1 | -8 | -7 | 5 | 0 | ·
SMILES | PME-1 inh | GSTO1 counter | LYPLA1 counter | LYPLA2 counter | Fam108B counter | PAD4 FP inh | LYPLA2 confirm | others
CC(=O)c1cc(C)ccc1OC(=O)c1ccncc1 | -5 | -4 | 1 | -1 | -2 | -4 | ·
CCN1CCN(C(=O)c2ccc3c(c2)S(=O)(=O)c2ccccc2C3=O)CC1 | 2 | -11 | 6 | 40* | 5 | 1 | 44*
c1ccc(OCCOc2ccccc2-c2nnco2)cc1 | 1 | 0 | 2 | 5 | 0 | -2 | ·
COc1cccc(N2CCN(C(=O)c3ccc(CSc4nc5ccncc5[nH]4)cc3)CC2)c1 | 3 | 8 | 3 | 31* | -1 | -1 | 22
CCOC(=O)c1nn(-c2ccccc2)c(=O)c2c(N)scc12 | 5 | 11 | -2 | -3 | 3 | -1 | ·
Cc1nc2ccccc2n1CCc1nc2c3ccccc3nc(SCC#N)n2n1 | 1 | -2 | 1 | -1 | 2 | 3 | ·
CNC(=O)c1nc(C)c(C2(C)CC(c3cccc([N+](=O)[O-])c3)=NO2)s1 (centres undefined) | 2 | -2 | 2 | 26* | 3 | 3 | 29*
CCCCOc1cccc(C(=O)Nc2ccc(S(=O)(=O)Nc3nnc(CC)s3)cc2)c1 | -9 | -14 | -9 | 20 | -5 | 0 | ·
COc1ccc(CCNC(=O)COc2ccc(-c3ccc(C)cc3)cc2)cc1OC | -1 | 1 | 0 | 45* | 0 | 1 | 40*
O=C(Nc1cc(S(=O)(=O)N2CCCCC2)ccc1N1CCOCC1)c1cc(=O)[nH]c2ccccc12 | 3 | 2 | -2 | 32* | 1 | 2 | 27*
Cc1cc(C)n(CCC(=O)Nc2ccc(-c3ccno3)cc2)n1 | -8 | 5 | -4 | 1 | 1 | -4 | ·
COc1ccc(/C=C2\SC(=O)N(CC(=O)Nc3cccnc3)C2=O)cc1OC | -2 | 2 | 0 | 35* | -1 | 9 | 26*
COc1ccccc1-c1nnc(C2CCN(S(=O)(=O)c3cccc([N+](=O)[O-])c3)CC2)o1 | 0 | -1 | 2 | 20 | 1 | -9 | ·
COc1ccccc1NCC(=O)N/N=C/c1c(O)ccc2ccccc12 | 18 | 18 | -2 | 3 | 7 | -4 | ·
O=C(CN1C(=O)S/C(=C\c2ccc(C(=O)O)cc2)C1=O)Nc1ccccc1 | 1 | -18 | 2 | 58* | -8 | -5 | 67* | LYPLA2 gel ABPP=63*

Screening data from PubChem BioAssay.
